# In PubChem BioAssay:
# Calls of active or inactive are those of the source. Unless noted, how the calls were made is not given here.
# How the values were obtained:
# [1] = system: XIP peptide (Xip251-270) binding; assay: XIP fragment 251-270 binding compounds – biochemical, small-molecule microarray, fluorescence 635/667 nm, 0.1 µg/mL protein, primary screen (AID 1182); details: fluorescent protein binding, 635 nm, higher = more signal, called active from +8 up or from −8 down
# XIP peptide (Xip251-270) = assay: compounds binding XIP fragment 251-270 – biochemical, small-molecule microarray, fluorescence 635/667 nm, 0.5 µg/mL protein, primary screen (AID 1183); details: fluorescence 635 nm, higher = more signal
# [2] = blood-stage malaria parasite viability loss – strain 3D7, DAPI fluorescence, 100 nL, primary screen (AID 1184);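 further: parasites grown inside human red blood cells in medium with human serum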; details: P. falciparum 3D7 growth, 3 d, higher = more signal
# [3] = target: Homeobox protein Hox-A13 (Mus musculus) (UniProt Q62424); assay: disruptors of Hoxa13 oligonucleotide interaction – biochemical, fluorescence polarization, labeled oligonucleotide, primary screen (AID 1185); details: Hoxa13:DNA binding, 15 min, higher = more signal, called active from +8 up or from −8 down
# Homeobox protein Hox-A13 (Mus musculus), sequence (Q62424 whole entry, looked up): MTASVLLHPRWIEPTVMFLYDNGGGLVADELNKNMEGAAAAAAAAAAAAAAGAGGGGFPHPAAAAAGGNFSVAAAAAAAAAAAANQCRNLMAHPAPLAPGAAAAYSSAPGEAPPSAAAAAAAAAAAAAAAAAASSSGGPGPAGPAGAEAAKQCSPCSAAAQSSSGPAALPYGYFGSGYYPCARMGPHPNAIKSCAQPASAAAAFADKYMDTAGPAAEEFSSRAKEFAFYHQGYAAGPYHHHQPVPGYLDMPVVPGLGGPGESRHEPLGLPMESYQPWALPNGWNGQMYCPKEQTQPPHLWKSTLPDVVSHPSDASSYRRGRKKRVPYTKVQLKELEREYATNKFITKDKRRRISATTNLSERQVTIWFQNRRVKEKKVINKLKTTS
# [4] = blockers of DNA damage checkpoint Chk1 activation – imaging, HeLa, hydroxyurea, phospho-Chk1 antibody, percent positive cells, primary screen (AID 1186); details: hydroxyurea-induced phospho-Chk1 immunofluorescence imaging, higher = more signal
# [5] = blockers of DNA damage checkpoint Chk1 activation – imaging, HeLa, hydroxyurea, phospho-Chk1 nuclear intensity, primary screen (AID 1187); details: hydroxyurea-induced phospho-Chk1 immunofluorescence imaging, higher = more signal
Structure (SMILES),composite z-score [1],composite z-score (XIP peptide (Xip251-270)),z-score [2],z-score [3],z-score [4],z-score [5]
C#C[C@H](O[Si](C#CCCCCCC)(C(C)C)C(C)C)c1ccccc1,0.0004 (inactive),-0.113,-1.32,-1.2 (inactive),-0.0616 (inactive),-0.0839 (inactive)
CC1(C)C(=O)C(c2ccccc2)=C2CN3C(=O)N(CCc4ccccc4)C(=O)C3(Cc3ccccc3)C=C21 (centres undefined),1.7 (inactive),-0.119,-1.34,-0.335 (inactive),-0.0628 (inactive),0.121 (inactive)
[N-]=[N+]=NCc1ccccc1[C@H]1OC(c2ccc(OCCCO)cc2)=N[C@@]1(Cc1ccccc1)C(=O)NCC(O)CO (some centres undefined),0.701 (inactive),0.306,-2.48,-3.47 (inactive),0.105 (inactive),0.231 (inactive)
COCCOC(=O)N1C(=O)[C@@]2(c3cc(C#Cc4ccc(OC)cc4)ccc31)[C@H](c1ccc(O)cc1)N1[C@H](c3ccccc3)[C@H](c3ccccc3)OC(=O)[C@H]1[C@@H]2C(=O)N1CCN(c2ncccn2)CC1,0.164 (inactive),0.596,-1.86,-0.821 (inactive),0.187 (inactive),0.302 (inactive)
Cc1ccc(S[C@]2(C(=O)NCCCN(C)C)CC(=O)N(Cc3ccccc3)[C@@H]2c2ccc(CO)cc2)cc1,-0.712 (inactive),0.135,-1.07,-2.18 (inactive),0.327 (inactive),0.603 (inactive)
C=C(CCCC)C(=O)CC[C@H](OC(C)=O)c1ccc(CO)o1,0.35 (inactive),0.0921,-1.82,-3.62 (inactive),-0.059 (inactive),-0.222 (inactive)
Cc1ccc([C@H]2C(C(=O)O)=C[C@@H](C(C)C)N2S(=O)(=O)c2ccc(C)cc2)cc1,0.165 (inactive),0.386,1.65,-4.3 (inactive),-0.482 (inactive),-1.01 (inactive)
Cc1ccc(S[C@]2(C(=O)NCc3ccccc3)CC(=O)N(Cc3cc(C(F)(F)F)cc(C(F)(F)F)c3)[C@@H]2c2ccc(CO)cc2)cc1,-0.384 (inactive),0.365,-0.398,-2.38 (inactive),0.199 (inactive),0.311 (inactive)
C=CCC(OC(C)=O)[C@@H]1[C@@H](N(Cc2ccc(-c3cccc(C(F)(F)F)c3)o2)C(=O)c2ccc(C)cc2)c2cc(OCCCO)ccc2N1C(=O)c1ccc2ccccc2n1 (some centres undefined),-0.0348 (inactive),-0.789,-0.537,-0.918 (inactive),-0.51 (inactive),-0.703 (inactive)
COCCOC(=O)N1C(=O)[C@@]2(c3cc(C#CCC(C(=O)OC)C(=O)OC)ccc31)[C@H](c1ccccc1OCCO)N1[C@H](c3ccccc3)[C@H](c3ccccc3)OC(=O)[C@H]1[C@@H]2C(=O)Nc1nc2ccccc2s1,0.83 (inactive),0.862,-1.53,3.51 (inactive),-0.5 (inactive),-0.31 (inactive)
O=C1O[C@@H](c2ccccc2)[C@@H](c2ccccc2)N2[C@@H](c3ccc(O)cc3)[C@]3(C(=O)Nc4ccccc43)[C@@H](C(=O)NC[C@H](O)c3ccccc3)[C@H]12,0.737 (inactive),0.232,1.15,-5.08 (inactive),-0.0877 (inactive),-0.173 (inactive)
C=C(COC)C(=O)CC[C@@H](OC(=O)c1ccccc1-c1ccccc1C(=O)O)c1ccc(CO)o1,-0.5 (inactive),0.633,1.47,-4.32 (inactive),1.37 (inactive),0.477 (inactive)
NC(=O)NCC#Cc1ccc2c(c1)[C@]1(C(=O)N2)[C@H](C(=O)NC[C@H](O)c2ccccc2)[C@H]2C(=O)O[C@H](c3ccccc3)[C@H](c3ccccc3)N2[C@@H]1c1ccccc1OCCO,0.635 (inactive),0.799,-1.32,-3.41 (inactive),-0.228 (inactive),-0.374 (inactive)
C=C(/C(=C/C[C@@H](OC(C)=O)c1ccc(CO)o1)c1cnc2ccccc2c1)C(C)C,0.64 (inactive),0.764,-1.43,-5.54 (inactive),-0.0375 (inactive),0.0518 (inactive)
CCN(CC)c1ccc(N2CC=CC34O[C@@H]5C=CCCOC(=O)C5[C@H]3C(=O)N(CCCO)[C@@H]4C2=O)cc1 (some centres undefined),-0.658 (inactive),-0.588,-1.49,-3.95 (inactive),-0.28 (inactive),-0.816 (inactive)
O=C1O[C@@H](c2ccccc2)[C@@H](c2ccccc2)N2[C@@H](c3ccc(O)cc3)[C@]3(C(=O)Nc4ccccc43)[C@@H](C(=O)N3CCCCCCC3)[C@H]12,3.19 (inactive),0.862,-1.54,3.1 (inactive),0.242 (inactive),0.883 (inactive)
[N-]=[N+]=NCc1ccccc1C[C@]1(C(=O)NCc2ccccc2)COC(c2ccc(OCCCO)cc2)=N1,0.395 (inactive),0.689,-2.45,-6.24 (inactive),-0.403 (inactive),-0.737 (inactive)

Structure (SMILES),composite z-score [1],composite z-score (XIP peptide (Xip251-270)),z-score [2],z-score [3],z-score [4],z-score [5]
O=C1O[C@H](c2ccccc2)[C@H](c2ccccc2)N2[C@H]1[C@@H](C(=O)Nc1nc3ccccc3s1)[C@]1(C(=O)Nc3ccc(C#CC4=CCCCC4)cc31)[C@H]2c1ccc(OCCO)cc1,-0.172 (inactive),0.656,-0.985,-11.7 (active),0.0032 (inactive),-0.515 (inactive)
C=C(C(=O)CC[C@@H](OC(=O)c1cccnc1)c1ccc(OCCO)cc1)C(C)C,1.15 (inactive),0.611,-0.496,-3.94 (inactive),1.38 (inactive),1.36 (inactive)
CCCCCN1CC=CC23O[C@@H]4C=CCCOC(=O)C4[C@H]2C(=O)N(CCCO)[C@@H]3C1=O (some centres undefined),0.0154 (inactive),0.466,-1.54,-3.33 (inactive),-0.299 (inactive),-0.688 (inactive)
COC(=O)[C@@]1(Cc2ccccc2)[C@H]2c3cc(C(=O)N(C)C)n(Cc4ccccc4)c3C[C@H]2CN1C(=O)c1ccccc1,0.394 (inactive),0.225,-1.43,-5.49 (inactive),1.54 (inactive),0.928 (inactive)
CCCCN1CC=CC23O[C@@H]4/C=C\CCCOC(=O)C4[C@H]2C(=O)N(C(C)CO)[C@@H]3C1=O (some centres undefined),0.502 (inactive),-0.269,0.494,-4.24 (inactive),0.166 (inactive),0.711 (inactive)
CCCCC(=C=CC[C@H](O)c1ccccc1OCCO)C[C@H](O)c1cc(Cl)cc(Cl)c1O,0.776 (inactive),0.832,-1.09,-4.23 (inactive),0.0899 (inactive),1.23 (inactive)
C[N+](C)(C)CCCC[C@@H]1NC(=O)[C@H]2C[C@@H](C(=O)O)[C@@H](c3cccc(OCCO)c3)N2C1=O,3.68 (inactive),0.809,-0.255,-0.304 (inactive),0.336 (inactive),0.213 (inactive)
[N-]=[N+]=NCc1ccccc1C[C@]1(C(=O)N2CCOCC2)N=C(c2ccc(OCCCO)cc2)O[C@H]1c1ccccc1,0.855 (inactive),0.21,-2.38,-6.01 (inactive),-0.638 (inactive),-0.71 (inactive)
CC(C)(C)OC(=O)CC[C@]1(C(=O)NCC(O)CO)N=C(c2ccc(OCCCO)cc2)O[C@H]1c1ccccc1CN=[N+]=[N-] (some centres undefined),3.09 (inactive),0.878,-0.121,-5.33 (inactive),-0.029 (inactive),0.402 (inactive)
O=C(NCC(F)(F)F)[C@@H]1c2ccccc2C(=O)N(Cc2ccccc2)[C@H]1c1ccc(CO)cc1,0.377 (inactive),-0.396,-0.778,-1.25 (inactive),-0.571 (inactive),-0.801 (inactive)
O=C1O[C@@H](c2ccccc2)[C@@H](c2ccccc2)N2[C@@H](c3ccc(O)cc3)[C@]3(C(=O)Nc4ccc(C#CCCO)cc43)[C@@H](C(=O)N3CCCCCCC3)[C@H]12,0.868 (inactive),0.876,-1.1,1.7 (inactive),-0.149 (inactive),-0.56 (inactive)
C=C[C@@H](C)[C@@H](OC(=O)Nc1ccc(OC)cc1)c1ccc(O)c2ccccc12,1.36 (inactive),-0.0477,-1.65,-3.38 (inactive),0.453 (inactive),0.196 (inactive)
COCCn1c(C(=O)N2CCCC2)cc2c1C[C@H]1CN(C(=O)c3ccccc3)[C@@](Cc3ccc(OC)cc3)(C(=O)OC)[C@@H]21,0.541 (inactive),0.603,-1.55,-4.97 (inactive),-0.598 (inactive),-0.634 (inactive)
COCC1C2CC[C@H]3C(OCc4ccc(F)cc4C(F)(F)F)OC[C@]4(C)[C@H]3C2=C(CN4C(=O)OC(C)(C)C)[C@H](C)C1COC (some centres undefined),1.84 (inactive),0.761,-1.06,-3 (inactive),-0.43 (inactive),-0.0765 (inactive)
C=C[C@H](OC)[C@@H](OC(=O)Nc1ccc(SC)cc1)c1ccc(OCCO)cc1,0.591 (inactive),-0.0661,0.194,-5.62 (inactive),0.259 (inactive),0.654 (inactive)
Cc1ccc(S[C@]2(C(=O)NCCCN(C)C)CC(=O)N(C(C)C)[C@@H]2c2ccc(CO)cc2I)cc1,0.352 (inactive),0.412,-0.621,-2.81 (inactive),0.535 (inactive),0.775 (inactive)
[N-]=[N+]=NCc1ccccc1[C@@H]1OC(c2ccc(OCCCO)cc2)=N[C@]1(Cc1ccccc1)C(=O)O,0.078 (inactive),0.859,0.615,-4.89 (inactive),0.412 (inactive),0.595 (inactive)
